Compounds with a hit are over-represented: about 1.3% of the library has one in this group of screens.
PKM2 activator: activators of human pyruvate kinase M2 | 260,000 tested, 0.34% active | AID 1631 | purified PKM2, Kinase-Glo ATP luminescence, activation; response scale: 0% is enzyme alone, no compound | Potency, µM (doses to about 57.5 µM), most hits filed as activators | P14618; active = well fitted activation curve with a large enough effect; inconclusive = small, poorly fitted or top-dose-only effect; inactive = no such curve, though single readings can be large or run the other way; also: nearly all actives have a fitted effect of over 55% in size
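Kinase-Glo luminescence reports ATP generated from ADP (0.1 mM) and PEP (0.5 mM) by purified hPK-M2 after 1 h at room temperature, pH 7.2 imidazole buffer; intermediate enzyme activity allows detecting inhibitors and activators.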
TRPML1 agonist: human mucolipin-1 channel agonism. activation, % (concentration not given with the values). TRPML1-expressing cells, Ca2+ dye fluorescence, FDSS. AID 624414. 410,000 tested, 0.12% active. Q9GZU1
Target sequence (Q9GZU1 whole entry, looked up): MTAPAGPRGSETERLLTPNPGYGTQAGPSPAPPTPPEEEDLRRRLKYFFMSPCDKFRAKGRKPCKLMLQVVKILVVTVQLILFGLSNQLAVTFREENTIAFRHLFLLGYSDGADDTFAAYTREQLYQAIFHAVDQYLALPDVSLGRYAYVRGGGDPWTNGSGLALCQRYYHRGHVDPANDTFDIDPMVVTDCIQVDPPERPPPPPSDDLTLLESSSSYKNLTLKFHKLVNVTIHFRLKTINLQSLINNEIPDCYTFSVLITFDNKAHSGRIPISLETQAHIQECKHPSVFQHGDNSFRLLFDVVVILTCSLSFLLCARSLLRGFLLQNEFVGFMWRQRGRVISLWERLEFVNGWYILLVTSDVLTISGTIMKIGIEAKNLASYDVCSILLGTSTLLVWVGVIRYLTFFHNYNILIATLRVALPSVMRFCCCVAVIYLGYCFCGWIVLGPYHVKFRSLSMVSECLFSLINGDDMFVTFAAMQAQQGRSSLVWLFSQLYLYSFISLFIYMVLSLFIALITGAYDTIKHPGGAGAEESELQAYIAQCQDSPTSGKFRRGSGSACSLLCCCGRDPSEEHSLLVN
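In this qHTS format, compounds were pin-transferred onto Ca8-dye-loaded TRPML1-DL cells induced with Tet overnight, and intracellular Ca2+ fluorescence was recorded kinetically for 110 s after a 10 s baseline. A subsequent 4uM final 54-4 (EC80) addition followed by a second 110 s read served as the antagonist phase.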
TRPML1 inh: inhibitors of human TRPML1 channel. activity change, negative = inhibition, % (no concentration beside the values). Q9GZU1. TRPML1-inducible cells, Ca2+ dye fluorescence, FDSS; hits give low values; inhibition of EC80 agonist-evoked calcium signal. 390,000 tested, 0.02% active. AID 624415; in the data active = activity change below about -50%; inconclusive = between about -30% and that limit;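 also: stimulus is agonist 54-4 at its EC80 concentration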
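Tet-induced TRPML1-DL cells loaded with Ca8 no-wash calcium dye were read kinetically on FDSS. Compound addition was followed by EC80 agonist 54-4 (4 uM final); inhibition was read over 110 s.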
IL2 activator: activators of IL-2; IL-2 activation reporter assay, cell-based qHTS; stimulated with anti-CD3/CD4/CD28 beads; in transgenic mouse T cells; activation, % (series mostly up to about 46 µM); 360,000 tested, 0.065% active; AID 652025
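Readout: EGFP and DsRed signals by fluorescent plate cytometry. Unstimulated transgenic mouse T cells received compound 60 min before antibody-bead stimulation, then incubated 18 h at 37 degrees C.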
BRCA1 expr up: activators of BRCA1 expression | Potency, µM (doses to about 46.1 µM), most hits filed as activators | MCF7-BRCA1-FFLuc reporter, luminescence, 48 h; response scale: scaled: vehicle 0%, 10 µM genistein 100% | 380,000 tested, 1.1% active; active = well fitted activation curve with a large enough effect; inconclusive = small, poorly fitted or top-dose-only effect; inactive = no such curve, though single readings can be large or run the other way; also: nearly all actives have a fitted effect of over 80% in size
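Quantitative HTS in MCF7 cells stably reporting BRCA1 expression via firefly luciferase. Compound treatment lasts 48 h at 37 °C in phenol-red free MEM. Activation is expressed relative to genistein at 10 microM and DMSO.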
PTAP TSG101 blk: blocks PTAP/TSG101 interaction to inhibit HIV-1 budding; AID 493005; Fluorescence polarization, FITC-PTAP peptide / Tsg101 binding; 340,000 tested, under 10 active; Potency, µM (doses to about 115 µM), actives largely listed as inhibitors; active = well fitted inhibition curve with a large enough effect in the main read-out, with a control signal flat, not every such curve was filed as active; inconclusive = small, poorly fitted or top-dose-only effect, or effect the other way, or a change in a side signal; inactive = no such curve, though single readings can be large or run the other way
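Tsg101 binding domain (10 uM final) was mixed with compound and a FITC-labeled PTAP peptide (50 nM final) in HEPES pH 7.5 buffer with NaCl, Tween 20, EDTA and TCEP; fluorescence polarization was read after 20 min at r.t.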
A number is an active result; 0 = inactive; ? = inconclusive; - = no result given. Rule as the data show it, unless noted: active = activation above about 50%; inconclusive = mostly about 30% to 49%; inactive = weaker than that.

SMILES | PKM2 activator | TRPML1 agonist | TRPML1 inh | IL2 activator | BRCA1 expr up | PTAP TSG101 blk
C(=Nc1ccc(/C=C/c2ccnc3ccccc23)cc1)c1ccco1 | - | 0 | - | - | 0 | -
COc1cccc(NC(=O)CSc2ccccn2)c1 | ? | 0 | 0 | 0 | 10µM | 0
CN(CC(=O)Nc1ccc(F)c(F)c1F)C(=O)C1CCCN1C(=O)c1cccs1 (stereo not given) | - | 0 | 0 | 0 | 0 | -
CCCC[C@@H]1C[C@H]1[C@@H](NP(=O)(c1ccccc1)c1ccccc1)c1ccccc1OC | 0 | - | - | - | - | -
Nc1c(C(=O)NCc2cccs2)nnn1CC(=O)Nc1cccc(F)c1 | - | 0 | 0 | - | 0 | -
Cn1cc(/C=C/c2cc[n+](C)cc2)c2cc(Cl)ccc21 | - | 0 | 0 | 104 | 0 | 0
O=C1c2ccccc2NC(c2ccc3c(c2)OCO3)N1Cc1ccco1 (stereo not given) | - | 0 | - | - | 0 | -
CC1CCCN(c2ncnc3c2nc2n3CCCCC2)C1 (stereo not given) | - | 0 | 0 | - | 11µM | -
Cc1csc2c(N3CCC(C(=O)O)CC3)ncnc12 | 0 | 0 | 0 | 0 | 0 | 0
O=C(N/N=C/c1ccc(F)cc1)c1ccc(Br)cc1 | 0 | 0 | 0 | 0 | 0 | 0
O=C(Nc1nc2c(s1)CN(Cc1ccccc1)CC2)C1CCC1 | 0 | 0 | 0 | 0 | ? | 0
O=C(NCCc1ccccc1F)c1cccc2cccnc12 | 0 | 0 | 0 | 0 | 2µM | 0
COc1cccc(/C=C/C(=O)c2c(O)cc(C)oc2=O)c1O | 0 | 0 | 0 | 0 | 0 | 0
Cc1ccc(NC(=O)CN2C(=O)c3ccccc3Sc3ccc(C(=O)N4CCCC4)cc32)cc1 | - | 0 | 0 | - | - | -
COC(=O)c1sc(NC(=O)COc2ccc(OC)cc2)nc1C | - | 0 | 0 | 0 | 0 | 0
O=c1[nH]c(-c2ccccc2)nc2sc(-c3ccccc3)cc12 | 0 | 0 | 0 | 0 | 0 | 0
Cc1c(C(=O)O)oc2c(F)cccc12 | 0 | 0 | 0 | 0 | 0 | 0
COc1cccc(-c2csc(NC(=O)Oc3ccccc3)n2)c1 | 0 | 0 | 0 | 0 | 10µM | 0
C=C1C(=O)C2=CC1CCC(=O)C1(C)CCC(OC(C)=O)C(C)(C)C1CC2O (stereo not given) | - | 0 | 0 | 0 | 0 | 0
CCCC(=O)Nc1nnc(-c2ccc3c(c2)OCCO3)o1 | 0 | 0 | 0 | 0 | 6.31µM | 0
CCCCC(=O)Nc1cnc(NC(=O)c2ccco2)cc1C | 0 | 0 | 0 | 0 | 11µM | 0
CC(C)CCOCc1nc2sc3c(c2c(=O)[nH]1)CCC(C)C3 (stereo not given) | 0 | 0 | 0 | 0 | 12.6µM | 0
OCCc1ccc(O)c(-n2nc3ccccc3n2)c1 | 0 | 0 | 0 | 0 | 11.2µM | 0
CCOC(=O)c1ccc(NC(=O)c2ccco2)cc1 | 0 | - | - | 0 | 7.1µM | 0
CCN(CC)C(=O)c1cc(-c2ccc(Br)cc2)on1 | 0 | 0 | 0 | 0 | 7.9µM | 0
SMILES | PKM2 activator | TRPML1 agonist | TRPML1 inh | IL2 activator | BRCA1 expr up | PTAP TSG101 blk
COc1ccc(-c2coc3cc(OC(C)=O)c(OC)cc3c2=O)cc1 | - | - | - | 0 | 10µM | 0
COc1cc(/C=C/c2ccc3cccc(O)c3n2)ccc1O | - | 0 | 0 | 0 | 11µM | 0
Cc1c(N=Cc2ccco2)c(=O)n(-c2ccccc2)n1C | 0 | 0 | 0 | 0 | 0 | 0
CCCN1C(=O)c2ccccc2NC1c1ccc(OC)c(COc2ccc([N+](=O)[O-])cc2)c1 (stereo not given) | - | 0 | - | - | 0 | -
Cc1cc(C)c(C#N)c(SCC2COc3ccccc3O2)n1 (stereo not given) | 0 | 0 | 0 | 0 | 0 | 0
Cc1ccc(NC(=O)C2(c3ccccc3)CC2(Cl)Cl)cc1C (stereo not given) | 0 | 0 | 0 | 0 | 0 | 0
O=C(CCc1ccccc1)Nc1cccc(NC(=O)CCc2ccccc2)c1 | 0 | 0 | 0 | 0 | 0 | 0
c1ccc(Cn2nnc3c(N4CCc5ccccc5C4)ncnc32)cc1 | 14µM | 0 | 0 | 0 | 0 | 0
Cc1sc2nc3ccc(NCc4ccco4)nn3c(=O)c2c1C | 0 | 0 | 0 | 0 | 0 | 0

High-throughput results (PubChem BioAssay)
